Assay outcomes deposited in PubChem by National Center for Advancing Translational Sciences (NCATS).
In the library only some 1.4% were active in any assay of this set; here they are far more common.
ALOX12 inh: inhibitors of human 12S-lipoxygenase ALOX12; purified 12hLO, xylenol orange hydroperoxide absorbance; hit rate 1.1% among 580,000; Potency, µM (top dose mostly 108 µM), for inactives: top-dose activity change, negative = inhibition, usual class: inhibitors; P18054; note: potency is the fitted concentration of half-maximal effect; % is set by controls: 0 for no effect and ±100 for the full control effect
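Purified human 12hLO (150 nM final) in 25 mM Hepes, 0.01% Triton X-100, pH 7.0 was preincubated 15 min at room temperature with compound. Then 40 uM arachidonic acid was added, 30 min. Hydroperoxide was read by Fe-XO absorbance ratio 573/405 nm.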
Vif-APOBEC3F blk: blocks the Vif interaction with APOBEC3F | AID 602313 | hit rate 0.2% among 390,000 | HeLa A3F-eYFP + Vif (tagged APOBEC3F with the HIV-1 protein that degrades it), YFP fluorescence increase | Potency, µM (doses to about 46.1 µM), inactives show top-dose activity, negative = active; note: potency is the fitted concentration of half-maximal effect; % of control where 0% means no effect; nearly all actives have a fitted effect of over 65% in size
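HeLa cells stably expressing A3F-eYFP plus Vif, plated and incubated overnight at 37 deg C, then exposed to compounds overnight at 37 deg C. Blocked degradation read as raised yellow fluorescence (Ex 488/Em 500-530).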
PTAP TSG101 blk: blocks PTAP/TSG101 interaction to inhibit HIV-1 budding; 340,000 tested, under 10 active; Fluorescence polarization, FITC-PTAP peptide / Tsg101 binding; Potency, µM (titrated, usually from 115 µM), for the others: at the top dose activity change, negative = inhibition, most hits filed as inhibitors; active = well fitted inhibition curve with a large enough effect in the main read-out, with a control signal flat, not every such curve was filed as active; inconclusive = small, poorly fitted or top-dose-only effect, or effect the other way, or a change in a side signal; inactive = no such curve, though single readings can be large or run the other way; note: potency is the fitted concentration of half-maximal effect; % of control where 0% means no effect
Target sequence (Q99816 whole entry, looked up): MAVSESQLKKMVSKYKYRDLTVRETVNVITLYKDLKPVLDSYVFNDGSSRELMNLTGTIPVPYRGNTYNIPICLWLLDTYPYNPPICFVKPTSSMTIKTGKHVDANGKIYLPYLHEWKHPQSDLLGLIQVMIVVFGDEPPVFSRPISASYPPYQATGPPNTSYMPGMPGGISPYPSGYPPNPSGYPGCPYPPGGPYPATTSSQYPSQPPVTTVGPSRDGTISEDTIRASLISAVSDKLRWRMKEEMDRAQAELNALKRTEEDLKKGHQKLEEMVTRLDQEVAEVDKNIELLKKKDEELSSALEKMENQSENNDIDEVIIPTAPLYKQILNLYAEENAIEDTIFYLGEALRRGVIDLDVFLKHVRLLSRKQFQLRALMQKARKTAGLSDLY
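FP read-out: FITC-PTAP peptide, 50 nM final, binding Tsg101 binding domain, 10 uM final; 20 min, r.t.; 10 mM HEPES pH 7.5, 0.15 M NaCl, 0.01% Tween 20, 3 mM EDTA, 0.1 mM TCEP.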
S-ASM inh: inhibitors of human secretory acid sphingomyelinase | hit rate 0.006% among 340,000 | placental ASM, HMU-PC fluorogenic substrate, 60 min | P17405 | Potency, µM (titrated, usually from 57.5 µM), for the others: at the highest dose activity change, negative = inhibition, actives largely listed as inhibitors | AID 504937; note: potency is the fitted concentration of half-maximal effect
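Human placenta-derived ASM enzyme was preincubated with compound for 10 minutes at room temperature, then given fluorogenic substrate HMU-PC0 (9 uM final) for 60 minutes at 37 °C; a pH 10 stop preceded fluorescence reading at Ex 386/Em 447 nm.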
pAkt inh: blocks phosphorylation of Akt; hit rate 0.32% among 360,000; Neuro2A IGF-stimulated pAkt S473 HTRF, 20 min; active compounds read low; activity change, % for hits at 50 µM; in the data active = activity change below about -80%; inconclusive = mostly about -51% to -80%; note: % is set by controls: 0 for no effect and ±100 for the full control effect
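Single-point screen (50 µM final compound) in Neuro2A cells stimulated 20 min with 6 nM IGF at 37 deg C. After lysis, Ser473-phosphorylated Akt read by HTRF (ex 330 nm, em 615/665 nm) as the 665/615 ratio.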
Vif-APOBEC3G blk: blocks the Vif interaction with human APOBEC3G; Q9HC16; HeLa A3G-eYFP + Vif (tagged APOBEC3G with the HIV-1 protein that degrades it), YFP fluorescence, overnight; Potency, µM (series often up to 46.1 µM), for the others: at the highest dose activity, negative = active, usual class: inhibitors; hit rate 0.076% among 410,000; note: potency is the fitted concentration of half-maximal effect; % is set by controls: 0 for no effect and ±100 for the full control effect; nearly all actives have a fitted effect of over 60% in size
Target sequence (Q9HC16 whole entry, looked up): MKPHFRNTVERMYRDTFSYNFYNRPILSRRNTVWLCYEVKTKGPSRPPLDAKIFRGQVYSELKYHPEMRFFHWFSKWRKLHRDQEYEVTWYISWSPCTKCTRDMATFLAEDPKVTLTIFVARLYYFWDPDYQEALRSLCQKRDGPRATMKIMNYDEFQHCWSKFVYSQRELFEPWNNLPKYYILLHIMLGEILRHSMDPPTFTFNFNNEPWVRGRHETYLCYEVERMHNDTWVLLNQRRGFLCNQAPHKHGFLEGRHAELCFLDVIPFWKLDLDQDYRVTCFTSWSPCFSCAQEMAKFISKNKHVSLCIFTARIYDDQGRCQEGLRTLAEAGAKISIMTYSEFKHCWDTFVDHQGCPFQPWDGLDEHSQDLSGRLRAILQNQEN
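HeLa cells stably expressing Vif and C-terminally eYFP-tagged A3G, seeded overnight at 37 deg C, then exposed to compound by pintool overnight at 37 deg C. Rise in yellow fluorescence (Ex 488/Em 500-530, Acumen) marks blocked Vif-driven A3G degradation.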
* = called active by the depositor; i = inactive; ? = inconclusive; · = no result shown; ! = not active in a repeat; [ ] = dose if it differs, or a comment. Unless noted, calls come from the whole dose curve; as a rule, active = well fitted curve in the direction sought with a large enough effect; inconclusive = small, poorly fitted or top-dose-only effect, or another doubt; inactive = no such curve, though single readings can be large; an effect the other way counts as inactive or inconclusive.

SMILES | ALOX12 inh | Vif-APOBEC3F blk | PTAP TSG101 blk | S-ASM inh | pAkt inh | Vif-APOBEC3G blk
NC(=O)c1ccc(NC(=O)[C@H](Cc2ccccc2)n2cnnn2)cc1 | -16% | · | · | · | · | ·
O=C(Nc1ccccc1SC1CCCC1)C1CCCC1 | -19% | · | · | · | · | ·
Cc1ccccc1OCc1nnc(SCC(=O)Nc2ccc3c(c2)oc2ccccc23)n1C | -18% | -1% | -1% | -1% | -100%* | 4%
Cc1ccc(NC2Sc3ccccc3NC2=O)cc1 (stereo not drawn) | 7.1µM* | ? | -3% | -1% | i | -14%
Cc1cc(NC(=O)CSc2nc(-c3cccnc3)ccc2C#N)no1 | 0% | -18% | -6% | 8% | i | -22%
CN(C)c1ccc(C(=O)OCc2ccccc2)cc1 | 0% | -3% | 0% | -3% | i | -1%
Cc1c(C(C)(C(=O)O)c2c(C)n(C)c3ccccc23)c2ccccc2n1C | 87% | · | · | · | · | ·
CCC(=O)c1ccccc1OCCCN1CCC(Cc2ccccc2)CC1 | 6.3µM* | -25% | -2% | -2% | i | -2%
Cc1ccc(NC(=O)CCN2CCN(Cc3ccccc3)CC2)cc1Br | 50µM* | · | · | · | · | ·
COc1ccccc1CNC[C@@H]1C=C(C)[C@H](Cc2nc3c(C)cccc3[nH]2)C[C@H]1C(C)C | 56µM* | · | · | · | · | ·
CCOC(=O)Cc1cc(=O)n(-c2nc3ccccc3s2)[nH]1 | 7.9µM* | -6% | 2% | 0% | i | -4%
CC(C)(C)c1ccc(Cc2n[nH]c(=S)[nH]c2=O)cc1 | 16µM* | -4% | -4% | -16% | i | 1%
CN(CC(=O)NCCc1cccc2ccccc12)c1ncnc2nc[nH]c12 | 7% | · | · | · | · | ·
CCOc1cc(N2CCOCC2)c(OCC)cc1NC(C)C(=O)N1CCC(C)CC1 (stereo not drawn) | 35µM* | -5% | -8% | 3% | i | 1%
O=S(=O)(c1ccccc1)n1nc(NCc2ccccc2)nc1NCc1ccccc1 | 4% | · | · | · | · | ·
CN(CCC#N)c1ccc(/C=C(\C#N)c2ccccn2)cc1 | ? | -3% | -2% | 4% | i | -1%
CSc1ccc(C2N=C(c3ccccc3)NO2)cc1 (stereo not drawn) | · | -17% | -3% | 1% | i | ?
COCCCNc1ncnc2ccc(C)cc12 | ? | 1% | -5% | 2% | i | 3%
Cc1cn[nH]c1 | 3.4µM*! | -3% | -1% | -3% | i | 1%
O=c1c(Br)c(-c2ccccc2Br)[nH]c2ccccc12 | -16% | · | · | · | · | ·
O=C(Nc1cccc2ccccc12)O[C@@H]1CO[C@H]2[C@@H]1OC[C@@H]2NC(=S)Nc1ccc(Cl)cc1 | 35µM* | · | · | · | · | ·
CCCS(=O)(=O)c1c(S(=O)(=O)CCC)c2c(N)cccn2c1C(=O)c1ccc(F)cc1 | ? | · | -3% | -3% | i | -2%
CC1=C[C@@H](CNCc2ccccn2)[C@H](C(C)C)C[C@H]1Cc1nnc(-c2ccccc2F)o1 | 140%[176 µM] | · | · | · | · | ·
CC(NC(=O)c1ccc(Nc2nc3ccccc3n3nnnc23)cc1)c1ccccc1 (stereo not drawn) | -29% | 7.1µM* | · | · | · | ?
Cc1cc(C)cc(C(=O)NCCSc2c[nH]c3ccccc23)c1 | -1% | · | · | · | · | ·
SMILES | ALOX12 inh | Vif-APOBEC3F blk | PTAP TSG101 blk | S-ASM inh | pAkt inh | Vif-APOBEC3G blk
S=c1nc(-c2sccc2OCc2ccc(Cl)cc2Cl)[nH][nH]1 | 28µM* | 3% | -2% | -16% | i | -3%
CCNC(=O)O[C@@H]1CO[C@H]2[C@@H]1OC[C@@H]2NC(=S)Nc1ccc(N(C)C)cc1 | 112µM* | · | · | · | · | ·
CNC(=S)N/N=C(\C)c1cccc(C(F)(F)F)c1 | 22µM* | ? | 1% | -6% | i | -4%
C/C(=N\Nc1ccccc1Br)c1ccc(-c2ccccc2)cc1 | 0.71µM* | · | · | · | · | ·
O=C(O)CC12CC3CC(C1)CC(CC(=O)O)(C3)C2 | -18% | · | · | · | · | ·
Cc1oc(-c2ccccc2)nc1CC(=O)N1CCOCC1(C)C | -18% | · | · | · | · | ·
Cc1c(N2C(=O)/C(=C/c3ccc(N(C)C)cc3)N(C)C2=S)c(=O)n(-c2ccccc2)n1C | -1% | 10µM* | 30% | -19% | i | ?
Cc1ccc(NCc2n[nH]c(=S)n2-c2ccccc2)cc1 | 28µM* | -13% | 1% | 0% | i | -10%
CC(C)(C)n1nnnc1CN1CCN(C2CCCC2)CC1 | 77% | 1% | -11% | 0% | -103%* | 0%
CCCCCCC(=O)N/N=C/c1ccc(C(C)C)cc1 | 31% | · | · | · | · | ·
CCCN(Cc1ccccc1)Cc1cc(=O)oc2ccc(OC)cc12 | 0% | · | · | · | · | ·
CCn1c(SCC(=O)NC2CCCCC2)nnc1-c1cccs1 | 10% | -1% | -4% | 5% | -98%* | -1%
CC(C)(C)c1ccc(C(=O)NC(=S)NNC(=O)c2cccs2)cc1 | 40µM* | -13% | 0% | -1% | i | -9%
O=C(/C=C/c1ccccc1Br)c1ccc(O)c(CCCl)c1 | 13µM* | · | · | · | · | ·
COc1ccc(OC)c(C(=O)OCc2nc(N)c3ccccc3n2)c1 | 2% | · | · | · | · | ·
NC(=S)N/N=C1\CC(c2ccc3c(c2)OCCO3)Oc2ccc(F)cc21 (stereo not drawn) | ? | -11% | -5% | -6% | i | -4%
CC(=O)Nc1ccc(NC(=O)CC2C(=O)Nc3nc(-c4ccccc4)nn32)cc1 (stereo not drawn) | -2% | · | · | · | · | ·
COc1ccc2c(C)cc(SCC(=O)N3CCOCC3)nc2c1 | ? | 25µM* | 8% | -1% | i | ?
COc1ccc(N/C=C\C(=O)c2ccc(Br)cc2)cc1OC | 4% | 32µM* | ? | -7% | i | -29%
COc1ccccc1-c1cnc(NCc2ccccc2)c2c1CCO2 | -25%[176 µM] | · | · | · | · | ·
Nc1nn(Cc2ccc(Cl)cc2Cl)cc1Cl | -22% | · | · | · | · | ·
COC(=O)c1ccc(NN=Nc2ccc(C)cc2)cc1 | 18µM* | -1% | 2% | -2% | i | 1%
CCOC(=O)c1cc(CC)sc1NC(=O)c1cc(OCC)c(OCC)c(OCC)c1 | -2% | -14% | -3% | 26% | i | -4%
CN1CCc2nc3sc(C(=O)c4ccc(F)cc4)c(N)c3cc2C1 | ? | ? | · | · | · | -18%
N#CCc1c(C#N)c(N)nc(NCc2ccccc2)c1C#N | 0% | · | · | · | · | ·
CCOC(=O)c1cnc2c(Cl)cccc2c1Nc1ccccc1OC | 1% | · | · | · | · | ·
CC(C)c1ccc(NC(=S)NC2CCCCCC2)cc1 | -21% | -16% | -4% | 0% | i | -1%
CCOC(=O)[C@]12CCC=C1N(Cc1ccc3c(c1)OCO3)C(=O)[C@H](CC(=O)NCCc1ccccc1OC)C2 | 40µM* | · | · | · | i | ·
N#CC1=C(N)Oc2cc(N)ccc2C1c1cccc(F)c1 (stereo not drawn) | ? | 0% | 1% | 1% | i | ?
